Screens as filed in PubChem BioAssay.
RAD52 anneal inh: inhibitors of human RAD52 DNA annealing; P43351; recombinant RAD52 DNA annealing, FRET fluorescence; inhibition, % at 18.7 µM; 360,000 tested, 0.46% active; AID 651710;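 active = every replicate showing at least 50% inhibition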
Ecoli rRNA inh: inhibitors of bacterial rRNA selective over humanized ribosomes. AID 720706. GFP signal change (wild-type ribosome), % (no concentration beside the values). E. coli WT GFP vs humanized-ribosome RFP mutants, fluorescence, 24 h; hits give low values; DMSO median 0, no signal -100. 350,000 tested, 1.6% active;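 active = significant combined selectivity score with lowered wild-type GFP, culture density cut under 30%, mutant RFP and density less affected; inactive = any of these conditions unmet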
AF4-AF9 inh: inhibitors of human MLL-AF4/AF9 interaction. AlphaScreen, biotin-AF4 peptide binding to FLAG-AF9. P42568. AID 651704. inhibition, % at 10 µM. 350,000 tested, 0.47% active;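 active = every replicate reaching a set inhibition limit, whatever the replicate mean, cut at about 25% in these data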
Target sequence (P42568 whole entry, looked up): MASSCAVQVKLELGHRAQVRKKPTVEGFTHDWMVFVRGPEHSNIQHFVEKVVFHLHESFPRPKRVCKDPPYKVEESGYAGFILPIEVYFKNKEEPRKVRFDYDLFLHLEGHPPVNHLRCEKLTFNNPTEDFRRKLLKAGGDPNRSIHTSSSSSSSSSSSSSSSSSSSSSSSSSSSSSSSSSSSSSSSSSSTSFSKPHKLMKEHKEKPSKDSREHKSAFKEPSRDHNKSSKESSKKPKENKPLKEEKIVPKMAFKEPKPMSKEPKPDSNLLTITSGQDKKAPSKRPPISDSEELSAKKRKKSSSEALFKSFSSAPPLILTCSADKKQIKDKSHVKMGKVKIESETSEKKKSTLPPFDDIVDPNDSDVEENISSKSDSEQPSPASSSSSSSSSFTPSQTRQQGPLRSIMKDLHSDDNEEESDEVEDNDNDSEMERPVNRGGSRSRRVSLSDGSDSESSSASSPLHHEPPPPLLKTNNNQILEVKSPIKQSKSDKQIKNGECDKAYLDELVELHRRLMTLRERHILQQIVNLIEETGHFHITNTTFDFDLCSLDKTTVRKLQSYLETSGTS
CASP6 VEID inh: inhibitors of human caspase-6 | P55212 | purified caspase-6, Z-VEID-R110 cleavage fluorescence | inhibition, % at 12.5 µM | 350,000 tested, 0.53% active;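 active = mean inhibition across replicates at least about 35%, with every replicate also reaching that limit, limit read from the data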
NSD2 HMT inh: inhibitors of human histone methyltransferase NSD2; 310,000 tested, 0.54% active; inhibition, % at 12.5 µM; NSD2 peptide methylation, AlphaScreen, 120 min; O96028; in the data active = inhibition above about 50%
Each line names hits and unclear results; the compound was inactive in the other large screens; ! = not active in a repeat. The list is not random: actives were taken first. Their share in the collection is about 2.5%.

CCS(=O)(=O)c1ccc2oc(SCC(=O)NCCc3ccc(OC)cc3)nc2c1	none
CCCC(=O)N1CCC2(CC1)CN(C(=O)C1CCCC1)[C@H](CO)c1[nH]c3cc(OC)ccc3c12	none (no result: NSD2 HMT inh)
Cc1nn(-c2ccccc2)c(Cl)c1/C=C1\SC(=S)NC1=O	none (no result: RAD52 anneal inh, Ecoli rRNA inh, AF4-AF9 inh, CASP6 VEID inh)
CCC(C)NCCOCCOc1ccc(Cl)c2ccccc12 (centres undefined)	Ecoli rRNA inh -53
CC[C@H](C)[C@H](NC(N)=O)C(=O)Nc1ccc(NC(C)=O)cc1	AF4-AF9 inh 96
CCCc1cn([C@H]2C[C@@H]3O[C@H](CO)CC[C@@H]3O[C@@H]2CCc2ccc(-c3ccccc3C#N)cc2)nn1	none (no result: Ecoli rRNA inh, NSD2 HMT inh)
CC(C)=NNc1nc(-c2ccc([N+](=O)[O-])cc2)cs1	Ecoli rRNA inh -34
CN(C)C(=O)c1ccc(-c2ccc([C@@H]3[C@@H](CO)N4C(=O)CN(C(=O)C5CCC5)C[C@H]34)cc2)cc1	none (no result: NSD2 HMT inh)
CCn1c(C)nc2cc(C(=O)NNC(=S)Nc3ccccc3OC)ccc21	Ecoli rRNA inh -19.5 (no result: NSD2 HMT inh)
COc1ccccc1N1CCN(/N=C\c2sccc2C)CC1	Ecoli rRNA inh -27.6, AF4-AF9 inh 30.4
CCn1c(CNC(=O)COc2ccc(C(C)C)cc2)nnc1SCC(=O)Nc1ccccc1F	CASP6 VEID inh 53 (no result: AF4-AF9 inh)
CCOc1ccc(/C=C2\SC(=S)N(CCC(=O)O)C2=O)cc1	Ecoli rRNA inh -27 (no result: AF4-AF9 inh, NSD2 HMT inh)
CO[C@@H]1CN(C)C(=O)c2cc(NC(=O)C3CCC3)ccc2OC[C@H](C)N(CC2CCCCC2)C[C@H]1C	none (no result: NSD2 HMT inh)
Cc1nc(C)c(C(=O)N2CCCC(C(=O)c3cc(F)ccc3F)C2)s1 (centres undefined)	none
CC1CC(C)CN(C(=O)/C=C/c2ccc([N+](=O)[O-])s2)C1 (centres undefined)	Ecoli rRNA inh -29
COc1ccc(CN(C)C[C@@H]2OCCCC[C@H](C)Oc3ccc(NC(=O)Nc4ccc(C(F)(F)F)cc4)cc3C(=O)N([C@H](C)CO)C[C@@H]2C)cc1	RAD52 anneal inh 53 (no result: NSD2 HMT inh)
CC(C)c1ccc(S(=O)(=O)/N=C2\C=C(NS(=O)(=O)c3ccccc3)C(=O)c3ccccc32)cc1	NSD2 HMT inh 112
O=C(O)c1ccc(N/N=C/c2ccc(-c3ccccc3)cc2)cc1	none
N=C1/C(=C/c2ccc(-c3cccc(C(=O)O)c3)o2)C(=O)N=C2SC(CC(=O)N3CCOCC3)=NN12	NSD2 HMT inh 84
O=C(C[C@@H]1CC[C@@H]2[C@H](COC[C@@H](O)CN2Cc2ccccc2F)O1)N1CCc2ccccc2C1	none (no result: NSD2 HMT inh)
COc1ccccc1N1CCN(/N=C\c2ccccc2)CC1	none
COc1ccc(CN(C)C[C@H]2OCCCC[C@H](C)Oc3ccc(NC(=O)Nc4ccc(C(F)(F)F)cc4)cc3C(=O)N([C@H](C)CO)C[C@@H]2C)cc1	RAD52 anneal inh 53 (no result: NSD2 HMT inh)
COc1cccc(CN2[C@@H]3CNC[C@H]2C3c2ccc(-c3ccc(C)cc3)cc2)c1 (some centres undefined)	none (no result: CASP6 VEID inh, NSD2 HMT inh)
O=S(=O)(c1ccc(F)cc1)N1CCC(N2CCCCCC2)CC1	none (no result: RAD52 anneal inh, Ecoli rRNA inh, AF4-AF9 inh, CASP6 VEID inh)
O=C(c1ccco1)N(CCCN1CCOCC1)c1nc(-c2ccc(F)cc2)cs1	Ecoli rRNA inh -33 (no result: NSD2 HMT inh)
CO[C@H]1CN(C)C(=O)c2cc(NS(C)(=O)=O)ccc2OC[C@@H](C)N(C(=O)CC2CC2)C[C@@H]1C	none (no result: NSD2 HMT inh)
O=C(O)CN1C(=O)/C(=C\c2ccccc2OCc2ccccc2)SC1=S	none (no result: NSD2 HMT inh)
CCOc1ccc(N(CC(=O)Nc2ccccc2Cl)S(C)(=O)=O)cc1	none
CCOc1ccc(NC(=O)Nc2cc(-c3ccccc3)sc2C(=O)OC)cc1	none
Cc1ccc(SCc2cn3c(C)csc3n2)cc1	Ecoli rRNA inh -51 (no result: NSD2 HMT inh)
Cc1c(C=O)c(Cl)n(C)c(=O)c1C#N	CASP6 VEID inh 51 (no result: NSD2 HMT inh)
O=C1Cc2ccccc2C(=O)N1Cc1cccc(Cl)c1	CASP6 VEID inh 68
C[C@H]1CN([C@@H](C)CO)C(=O)Cc2cc(NS(=O)(=O)c3ccc(Cl)cc3)ccc2O[C@@H]1CN(C)Cc1ccc(Oc2ccccc2)cc1	none (no result: NSD2 HMT inh)
O=C(O)c1ccc(/C=N/Nc2cccc(C(F)(F)F)c2)cc1	Ecoli rRNA inh -41
O=[N+]([O-])c1ccc(N/N=C/c2ccccc2O)cc1	Ecoli rRNA inh -18.6
CC(=NNC(=S)N(Cc1ccccn1)Cc1ccccn1)c1cnccn1	Ecoli rRNA inh -16
CCC(=O)N1C[C@@H](C)[C@H](OC)CN(C)C(=O)c2ccc(NC(=O)Nc3ccc(Cl)cc3)cc2OC[C@@H]1C	none (no result: CASP6 VEID inh, NSD2 HMT inh)
Cc1nc2ccc(NC(=O)CCS(=O)(=O)c3ccc(Cl)cc3)cc2s1	none
COc1ccc(NC(=O)N(C)C[C@@H]2OCCCC[C@H](C)Oc3ccc(NC(=O)CCCN(C)C)cc3C(=O)N([C@H](C)CO)C[C@@H]2C)cc1	none (no result: NSD2 HMT inh)
CCc1ccc(S(=O)(=O)Nc2ccncc2)cc1	none
FC(F)Oc1ccc(NC(=S)Nc2ccc3cn[nH]c3c2)cc1	Ecoli rRNA inh -25, AF4-AF9 inh inconclusive
O=C(Nc1ccc(N2CCOCC2)c(S(=O)(=O)Nc2cc(Cl)ccc2Cl)c1)c1cccnc1	Ecoli rRNA inh -35
CC(=O)n1cc(/C=N/NC(=O)c2cccc(O)c2)c2ccccc21	Ecoli rRNA inh -23
O=S(=O)(c1ccc(Cl)cc1)N1CCN=C1SCc1cccnc1	none
Cc1c(/C=N/Nc2nc3ccccc3[nH]2)c2ccccc2n1C	AF4-AF9 inh 25
C[C@@H](NC(=O)C[C@H]1CC[C@H](NC(=O)CN2CCOCC2)[C@H](CO)O1)c1ccccc1	none (no result: NSD2 HMT inh)
COc1ccc(C[C@H]2CN3C(=NC[C@@H]3Cc3ccc(O)cc3)N2CCNC(=O)c2ccc(C)c(Br)c2)cc1	AF4-AF9 inh 29 (no result: NSD2 HMT inh)
COc1ccccc1S(=O)(=O)N(C)C[C@H]1Oc2cc(Br)ccc2S(=O)(=O)N([C@H](C)CO)C[C@H]1C	Ecoli rRNA inh -34.0! (no result: NSD2 HMT inh)
CCN(CC)C(=O)c1ccc(Oc2ccc([N+](=O)[O-])cc2Cl)cc1	none
CO[C@H]1CN(C)C(=O)c2ccc(NC(C)=O)cc2OC[C@@H](C)N(Cc2nccs2)C[C@@H]1C	none (no result: NSD2 HMT inh)
COCC1=C2[C@@H](c3ccccc3)OB(O)C[C@@H]2[C@@H]2C(=O)N(Cc3ccccc3)C(=O)[C@@H]2C1	none (no result: Ecoli rRNA inh, NSD2 HMT inh)
O=C(CN1C(=O)c2ccccc2C1=O)Nc1cccc(S(=O)(=O)Nc2ccccc2Cl)c1	Ecoli rRNA inh -26
O=C1CS(=O)(=O)C(c2ccccc2)N1c1ccc(Cl)cc1 (centres undefined)	none (no result: Ecoli rRNA inh, NSD2 HMT inh)
O=C(Nc1cccc(C(=O)O)c1)/C(=C\C=C\c1ccccc1)NC(=O)c1ccccc1	Ecoli rRNA inh -19
C[C@H]1COCn2nncc2CC[C@H](C)C(=O)N1	none (no result: RAD52 anneal inh, AF4-AF9 inh, CASP6 VEID inh, NSD2 HMT inh)
COc1c(-c2ccc(O)c(O)c2)oc2cc(O)cc(O)c2c1=O	CASP6 VEID inh 48 (no result: Ecoli rRNA inh, NSD2 HMT inh)
COc1cc(/C=C2\SC(=S)N(CCC(=O)Nc3cccc(O)c3)C2=O)cc(OC)c1OC	none
Cc1noc(C)c1NC(=O)N(C)C[C@@H]1OCCCC[C@H](C)Oc2ccc(NC(=O)CCC(F)(F)F)cc2C(=O)N([C@@H](C)CO)C[C@H]1C	none (no result: NSD2 HMT inh)
COc1ccc(N2C(=O)C(CC(=O)Nc3ccc(Cl)cc3)N(NC(=O)c3cccc(F)c3)C2=S)cc1 (centres undefined)	Ecoli rRNA inh -17
COc1cccc(/C=N/Nc2nc3ccccc3[nH]2)c1OC	Ecoli rRNA inh -25
CCC(C)NC(=S)Nc1ccc2nc(N3CCN(CC)CC3)cc(C)c2c1 (centres undefined)	none (no result: NSD2 HMT inh)
